The values that follow come from PMC8384837, “Expanding the binding specificity for RNA recognition by a PUF domain”.

Holding throughout (assay): yeast three-hybrid, YBZ-1, SC-Leu-His + 0.5 mM 3-AT, 4 days
Common to all, as to conditions: tags: N-Gal4 AD-HA kept; label: inside an RPR1-promoter hybrid RNA with tandem MS2 sites; ssRNA

The target of one assay is PUM1 PUF domain R5-NVR (Homo sapiens, UniProt Q14671 828-1176, C1007N;R1008V;Q1011R). A digest of the protocol:
(§1)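 The interaction score is the logarithmic change in variant frequency from input to selection. It uses log2, with a pseudocount of 1 for absent variants, and frequencies came from PCR-amplified, Illumina-sequenced repeat regions. The libraries were Pumilio-1 PUF domains randomized at the three base-contacting residues per repeat, co-expressed with matching RNA elements in strain YBZ-1 (LexA–MS2 coat fusion, HIS3 reporter). Plating lasted four days on SC-Leu (input) or SC-Leu-His + 0.5 mM 3-AT (selection).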

In a further assay the target is PUM1 PUF domain R5-KMV (Homo sapiens, UniProt Q14671 828-1176, C1007K;R1008M;Q1011V). A digest of the protocol: as §1
The target in the next assay is PUM1 PUF domain R5-PRK (Homo sapiens, UniProt Q14671 828-1176, C1007P;Q1011K). A digest of the protocol: as §1
Chain of PUM1 PUF domain R5-PRK (Q14671 828-1176 C1007P/Q1011K): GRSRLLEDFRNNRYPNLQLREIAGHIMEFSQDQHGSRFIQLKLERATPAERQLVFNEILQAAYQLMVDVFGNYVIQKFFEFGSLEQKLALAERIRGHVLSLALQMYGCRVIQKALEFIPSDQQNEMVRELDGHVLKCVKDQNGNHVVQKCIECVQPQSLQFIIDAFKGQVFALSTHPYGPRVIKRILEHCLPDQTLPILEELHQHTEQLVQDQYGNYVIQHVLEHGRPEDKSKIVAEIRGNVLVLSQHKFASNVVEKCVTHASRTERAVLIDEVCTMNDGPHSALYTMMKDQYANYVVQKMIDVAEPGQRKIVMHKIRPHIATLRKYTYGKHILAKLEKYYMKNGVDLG
Another assay addresses PUM1 PUF domain R7-ERR (Homo sapiens, UniProt Q14671 828-1176, S1079E;N1080R;E1083R). A digest of the protocol: as §1
Another assay concerns the target PUM1 PUF domain R7-DYV (Homo sapiens, UniProt Q14671 828-1176, S1079D;N1080Y;E1083V). A digest of the protocol: as §1
In a further assay the target is PUM1 PUF domain R3-LYR (Homo sapiens, UniProt Q14671 828-1176, C935L;R936Y;Q939R). A digest of the protocol: as §1
The next assay concerns the target PUM1 PUF domain R3-VWD (Homo sapiens, UniProt Q14671 828-1176, C935V;R936W;Q939D). A digest of the protocol: as §1
The target in the next assay is PUM1 PUF domain R4-SPQ (Homo sapiens, UniProt Q14671 828-1176, N971S;H972P). A digest of the protocol:
as §1

The target of a further assay is T1, PUM1 PUF domain R6-VFL (Homo sapiens, UniProt Q14671 828-1176, N1043V;Y1044F;Q1047L).
T1 sequence: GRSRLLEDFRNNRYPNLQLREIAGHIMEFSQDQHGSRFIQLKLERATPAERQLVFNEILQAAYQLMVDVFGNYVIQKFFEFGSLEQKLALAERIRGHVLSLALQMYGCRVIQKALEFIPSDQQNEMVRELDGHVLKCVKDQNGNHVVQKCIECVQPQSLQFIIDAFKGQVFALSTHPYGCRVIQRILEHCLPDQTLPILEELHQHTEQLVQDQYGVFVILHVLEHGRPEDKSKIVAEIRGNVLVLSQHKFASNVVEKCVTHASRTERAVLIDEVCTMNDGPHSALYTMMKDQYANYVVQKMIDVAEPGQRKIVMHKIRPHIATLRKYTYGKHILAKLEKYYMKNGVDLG
A digest of the protocol:
as §1

Another assay concerns the target PUM1 PUF domain R5-PHQ (Homo sapiens, UniProt Q14671 828-1176, C1007P;R1008H). A digest of the protocol:
as §1

The target in the next assay is PUM1 PUF domain R8-KRV (Homo sapiens, UniProt Q14671 828-1176, N1122K;Y1123R;Q1126V). A digest of the protocol: as §1
The target of a further assay is PUM1 PUF domain R8-RFK (Homo sapiens, UniProt Q14671 828-1176, N1122R;Y1123F;Q1126K). A digest of the protocol: as §1
A further assay deals with PUM1 PUF domain R8-RYC (Homo sapiens, UniProt Q14671 828-1176, N1122R;Q1126C). A digest of the protocol:
as §1

The next assay has as its target PUM1 PUF domain R8-LYI (Homo sapiens, UniProt Q14671 828-1176, N1122L;Q1126I). A digest of the protocol:
as §1

With “GGCUAGAACUAGUGGAUCCCCCGGCGCCCGGCGGCUCGAGCCCGGGUAAGUGUCAAUAGUCUGCAUGCCGCCGGGCGCCAUGCCUGCAGGUCGACUCUAGAAAACAUG”, the binding signal with PUM1 PUF domain R5-NVR is 2.77 log2 enrichment (interaction score); in the assay with PUM1 PUF domain R5-KMV, 3.71 log2 enrichment (interaction score); with PUM1 PUF domain R5-PRK, 2.13 log2 enrichment (interaction score).
For “GGCUAGAACUAGUGGAUCCCCCGGCGCCCGGCGGCUCGAGCCCGGGUAAGUUUAAAUAGUCUGCAUGCCGCCGGGCGCCAUGCCUGCAGGUCGACUCUAGAAAACAUG”, the binding signal with PUM1 PUF domain R7-ERR is 3.08 log2 enrichment (interaction score); with PUM1 PUF domain R7-DYV it was 6 log2 enrichment (interaction score).
As for “GGCUAGAACUAGUGGAUCCCCCGGCGCCCGGCGGCUCGAGCCCGGGUAAGUCUAAAUAGUCUGCAUGCCGCCGGGCGCCAUGCCUGCAGGUCGACUCUAGAAAACAUG”, the binding signal with PUM1 PUF domain R7-ERR was 1.25 log2 enrichment (interaction score).
Consider “GGCUAGAACUAGUGGAUCCCCCGGCGCCCGGCGGCUCGAGCCCGGGUAAGUGUAAGUAGUCUGCAUGCCGCCGGGCGCCAUGCCUGCAGGUCGACUCUAGAAAACAUG”, for which the results for the binding signal with PUM1 PUF domain R3-LYR and with PUM1 PUF domain R3-VWD were 5.31 log2 enrichment (interaction score) and 1.13 log2 enrichment (interaction score), respectively.
Take “GGCUAGAACUAGUGGAUCCCCCGGCGCCCGGCGGCUCGAGCCCGGGUAAGUGUAAAUAGUCUGCAUGCCGCCGGGCGCCAUGCCUGCAGGUCGACUCUAGAAAACAUG”: the binding signal with PUM1 PUF domain R4-SPQ is 3.02 log2 enrichment (interaction score); with PUM1 PUF domain R6-VFL it was 1.07 log2 enrichment (interaction score); in the assay with PUM1 PUF domain R5-PHQ it was 3.63 log2 enrichment (interaction score); with PUM1 PUF domain R3-LYR, 4.29 log2 enrichment (interaction score); in the assay with PUM1 PUF domain R8-KRV it was 2.09 log2 enrichment (interaction score); with PUM1 PUF domain R8-RFK it was 6.27 log2 enrichment (interaction score). Also, the binding signal is 5.15 log2 enrichment (interaction score) with PUM1 PUF domain R8-RYC, 1.1 log2 enrichment (interaction score) with PUM1 PUF domain R8-LYI, 2.27 log2 enrichment (interaction score) in the assay with PUM1 PUF domain R5-PRK and 5.84 log2 enrichment (interaction score) with PUM1 PUF domain R3-VWD.
As for “GGCUAGAACUAGUGGAUCCCCCGGCGCCCGGCGGCUCGAGCCCGGGUAAGUGAAAAUAGUCUGCAUGCCGCCGGGCGCCAUGCCUGCAGGUCGACUCUAGAAAACAUG”, the binding signal with PUM1 PUF domain R6-VFL is 7.04 log2 enrichment (interaction score).
On to “GGCUAGAACUAGUGGAUCCCCCGGCGCCCGGCGGCUCGAGCCCGGGUAAGUGUGAAUAGUCUGCAUGCCGCCGGGCGCCAUGCCUGCAGGUCGACUCUAGAAAACAUG”, for which the binding signal with PUM1 PUF domain R5-PRK was 3.87 log2 enrichment (interaction score).
